Measurements published in the supplement of paper PMC13094657.
± gives the standard deviation of the averaged measurements.

Legend:
[1] = test system: MDA-MB-231; assay: cell viability relative to vehicle unstimulated control (fraction); higher = more viable cells; conditions: pre-treatment time: 18 h then 24 h IFNg/TNF
[2] = test system: MDA-MB-231; assay: kynurenine production, fold change vs DMSO IFNg/TNF control; higher = more kynurenine produced (less inhibition); conditions: pre-treatment time: 18 h then 24 h IFNg/TNF
In short: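 MDA-MB-231 cells were seeded in 96-well plates at 7 × 10^4/well and, 24 h later, pre-treated for 18 h with each natural product in 0.1% DMSO. They were then stimulated for 24 h at 37°C with IFNγ (1 U/ml) and TNF (6.25 ng/ml). Supernatants were treated with trichloroacetic acid and p-dimethylaminobenzaldehyde and read at 492 nm against 0–100 μM standards. Kynurenine production is expressed as fold change over cytokine-stimulated vehicle wells on the same plate and, in the first screening round, averaged across duplicate plates.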
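Throughout, for cell viability relative to vehicle unstimulated control: viability of the cells left after supernatant collection, read with Deep Blue dye added for 4 h, as absorbance at 570 nm minus 600 nm.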

Row | Structure (SMILES) | cell viability [1] | kynurenine production [2]
1 | C=C(C)[C@@H]1CC[C@]2(C(=O)O)CC[C@]3(C)[C@H](CC[C@@H]4[C@@]5(C)CC[C@H](OC(=O)CC(C)(C)C(=O)O)C(C)(C)[C@@H]5CC[C@]43C)[C@@H]12 [Bevirimat] (compound dose: 10 uM) | 1.018 ± 0.0069 | 0.778 ± 0.15
2 | CC(C)=CCC[C@](C)(O[C@@H]1O[C@H](CO)[C@@H](O)[C@H](O)[C@H]1O)[C@H]1CC[C@]2(C)[C@@H]1[C@H](O)C[C@@H]1[C@@]3(C)CC[C@H](O[C@@H]4O[C@H](CO)[C@@H](O)[C@H](O)[C@H]4O)C(C)(C)[C@@H]3CC[C@]12C [Ginsenoside F2] (compound dose: 10 uM) | 0.992 ± 0.033 | 0.818 ± 0.12
3 | CO[C@H]1O[C@@H]2O[C@@]3(C)CC[C@H]4[C@H](C)CC[C@@H]([C@H]1C)[C@@]24OO3 [Artemether] (compound dose: 10 uM) | 1 ± 0.11 | 0.37 ± 0.12
4 | C[C@@H]1C[C@@H]([C@@H](O)C(C)(C)O)O[C@H]2C[C@@]3(C)C(=C12)C[C@H](O)[C@H]1[C@@]2(C)CCC(=O)C(C)(C)[C@@H]2CC[C@@]13C [Alisol F] (compound dose: 10 uM) | 0.991 ± 0.032 | 0.848 ± 0.048
5 | C[C@@H]1CC[C@]2(C(=O)O)CC[C@]3(C)C(=CC[C@@H]4[C@@]5(C)C[C@@H](O)[C@@H](O)C(C)(C)[C@@H]5CC[C@]43C)[C@@H]2[C@]1(C)O [Euscaphic acid] (compound dose: 10 uM) | 0.933 ± 0.02 | 0.804 ± 0.15
6 | C/C1=C\CC[C@]23O[C@H]2[C@@H](OC3=O)c2c(C)coc2C1 [Linderane] (compound dose: 10 uM) | 0.985 ± 0.032 | 0.942 ± 0.096
7 | C=C(C)[C@@H]1CC[C@]2(C(=O)O)CC[C@]3(C)[C@H](CC[C@@H]4[C@@]5(C)CCC(=O)C(C)(C)[C@@H]5CC[C@]43C)[C@@H]12 [Betulonic acid] (compound dose: 10 uM) | 0.836 ± 0.033 | 0.785 ± 0.074
8 | C/C=C(\C)C(=O)O[C@H]1[C@H](O)[C@]2(COC(C)=O)[C@@H](O)C[C@]3(C)C(=CC[C@@H]4[C@@]5(C)CC[C@H](O[C@@H]6O[C@H](C(=O)O)[C@@H](O)[C@H](O)[C@H]6O)[C@@](C)(CO)[C@@H]5CC[C@]43C)[C@@H]2CC1(C)C [Gymnemic acid I] (compound dose: 10 uM) | 1.1 ± 0.017 | 1.43 ± 0.11
9 | C=C[C@@](C)(/C=C/c1ccc(O)cc1)CCC=C(C)C [Bakuchiol] (compound dose: 10 uM) | 0.95 ± 0.037 | 0.736 ± 0.018
10 | C[C@H]1O[C@@H](O[C@H]2CC[C@@]3(C)[C@@H](CC[C@]4(C)[C@@H]3C=CC3=C5CC(C)(C)CC[C@]5(CO)[C@H](O)C[C@]34C)[C@]2(C)CO)[C@H](O)[C@@H](O[C@@H]2O[C@H](CO)[C@@H](O)[C@H](O)[C@H]2O)[C@H]1O [Saikosaponin B2] (compound dose: 10 uM) | 1.047 ± 0.0068 | 0.739 ± 0.04
11 | C=C(C(=O)O)[C@@H]1CC[C@@H](C)[C@@H]2CCC(C)=C[C@@H]21 [Artemisinic acid] (compound dose: 10 uM) | 1.08 ± 0.11 | 0.889 ± 0.031
12 | C=C1C(=O)O[C@@H]2C[C@@]3(C)CCCC(=C)[C@@H]3C[C@H]12 [Isoalantolactone] (compound dose: 10 uM) | 0.951 ± 0.082 | 0.255 ± 0.077
13 | CC(=O)O[C@H]1C(=O)[C@@]2(C)[C@H]([C@H](OC(=O)c3ccccc3)[C@]3(O)C[C@H](OC(=O)[C@H](O)[C@@H](NC(=O)c4ccccc4)c4ccccc4)C(C)=C1C3(C)C)[C@]1(OC(C)=O)CO[C@@H]1C[C@@H]2O [Paclitaxel] (compound dose: 10 uM) | 0.827 ± 0.035 | 0.317 ± 0.017
14 | C/C1=C\[C@@H]2[C@H](CC/C(C)=C/CC(=O)/C(C)=C/CC1)C2(C)C [5-ketocasbene/9-ketocasbene] (compound dose: 10 uM) | 1.155 ± 0.0076 | 1.03 ± 0.12
15 | C[C@H]1O[C@@H](Oc2ccc(COC(=O)CC(O)(CC(=O)OCc3ccc(O[C@@H]4O[C@H](CO)[C@@H](O)[C@H](O)[C@H]4O)cc3)C(=O)Oc3ccc(O[C@H]4O[C@H](CO)[C@@H](O)[C@H](O)[C@H]4O)cc3)cc2)[C@H](O)[C@@H](O)[C@@H]1O (some centres not stated) [Parishin] (compound dose: 10 uM) | 0.985 ± 0.054 | 0.792 ± 0.13
16 | C/C=C1\C(=O)C[C@H]2[C@@H]3CCC4=CC(=O)CC[C@]4(C)[C@H]3CC[C@]12C [Guggulsterone] (compound dose: 10 uM) | 0.9378 ± 0.0046 | 0.324 ± 0.043
